According to the supplement of paper PMC10849652:
The full data set covers some 8,800 targets. This sample favours those with a hit. About 0.5% of all pairs of compound and target were hits.

What was measured:
Assay in all cases: log2 fold change, soluble protein after heating vs DMSO (PISA); higher = thermal stabilisation; K562 lysate, 10 uM; active = over 0.2 and 3.5 SD of the protein, either way, in both replicates (recomputed)
alvocidib = compound: CN1CC[C@H](c2c(O)cc(O)c3c(=O)cc(-c4ccccc4Cl)oc23)[C@H](O)C1 [alvocidib]
In short: (§1)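 Following dounce homogenisation of K562 pellets in PBS pH 7.4 with 1 mM MgCl2, crude extract at 1 mg/mL protein was incubated for 30 min with 10 μM compound. Aliquots were then heated for 3 min over 48°C-58°C and pooled, NP-40 was added to 0.5% at 4°C, and soluble protein was recovered as the supernatant at 21,000xg for 90 min. Channel-sum-equalised TMTpro 16plex LC-MS/MS quantified this protein. Each value, from duplicates, is a log-two fold change in thermal stability relative to solvent controls.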

[1] = compound: C[C@H](C1=CC=C(C=C1)C(=O)NC2=C3C=CNC3=NC=C2)N
In short: as §1

gandotinib = compound: Cc1cc(Nc2cc(CN3CCOCC3)c3nc(C)c(Cc4ccc(Cl)cc4F)n3n2)n[nH]1 [gandotinib]
In short: as §1

[2] = compound: Cc1cccc(CC(=O)N2CCc3c2ccc(-c2cn(C)c4ncnc(N)c24)c3F)n1
In short: as §1

Tubastatin A = compound: CN1CCc2c(c3ccccc3n2Cc2ccc(C(=O)NO)cc2)C1 [Tubastatin A]
In short: as §1

defactinib = compound: CNC(=O)c1ccc(Nc2ncc(C(F)(F)F)c(NCc3nccnc3N(C)S(C)(=O)=O)n2)cc1 [defactinib]
In short: as §1

encorafenib = compound: COC(=O)N[C@@H](C)CNc1nccc(-c2cn(C(C)C)nc2-c2cc(Cl)cc(NS(C)(=O)=O)c2F)n1 [encorafenib]
In short: as §1

[3] = compound: COC(=O)[C@H](CCSC)NC(=O)C1=C(C=C(C=C1)NC[C@H](CS)N)C2=CC=CC=C2
In short: as §1

alisertib = compound: COc1cc(Nc2ncc3c(n2)-c2ccc(Cl)cc2C(c2c(F)cccc2OC)=NC3)ccc1C(=O)O [alisertib]
In short: as §1

gefitinib = compound: COc1cc2ncnc(Nc3ccc(F)c(Cl)c3)c2cc1OCCCN1CCOCC1 [gefitinib]
In short: as §1

pictilisib = compound: CS(=O)(=O)N1CCN(Cc2cc3nc(-c4cccc5[nH]ncc45)nc(N4CCOCC4)c3s2)CC1 [pictilisib]
In short: as §1

crizotinib = compound: C[C@@H](Oc1cc(-c2cnn(C3CCNCC3)c2)cnc1N)c1c(Cl)ccc(F)c1Cl [crizotinib]
In short: as §1

tozasertib = compound: Cc1cc(Nc2cc(N3CCN(C)CC3)nc(Sc3ccc(NC(=O)C4CC4)cc3)n2)n[nH]1 [tozasertib]
In short: as §1

doramapimod = compound: Cc1ccc(-n2nc(C(C)(C)C)cc2NC(=O)Nc2ccc(OCCN3CCOCC3)c3ccccc23)cc1 [doramapimod]
In short: as §1

bafetinib = compound: Cc1ccc(NC(=O)c2ccc(CN3CC[C@H](N(C)C)C3)c(C(F)(F)F)c2)cc1Nc1nccc(-c2cncnc2)n1 [bafetinib]
In short: as §1

[4] = compound: CNC(=O)C1=CC=CC=C1NC2=NC(=NC=C2Cl)NC3=C(C=C(C=C3)N4CCOCC4)OC
In short: as §1

[5] = compound: CNc1nc(-c2ccc3c(N)n[nH]c3c2)cc(N2C[C@@H](C(=O)NC3CCCCC3)CC[C@H]2C)n1
In short: as §1

[6] = compound: COc1cc2nc(-c3cc(F)ccc3O)nc(N[C@@H]3CNC[C@H]3C(C)(C)O)c2cc1OC
In short: as §1

lapatinib = compound: CS(=O)(=O)CCNCc1ccc(-c2ccc3ncnc(Nc4ccc(OCc5cccc(F)c5)c(Cl)c4)c3c2)o1 [lapatinib]
In short: as §1

duvelisib = compound: C[C@H](Nc1ncnc2nc[nH]c12)c1cc2cccc(Cl)c2c(=O)n1-c1ccccc1 [duvelisib]
In short: as §1

Measured: log2 fold change

RNASEH1 (UniProt O60930)
Chain of UniProt O60930 (O60930 whole entry, looked up): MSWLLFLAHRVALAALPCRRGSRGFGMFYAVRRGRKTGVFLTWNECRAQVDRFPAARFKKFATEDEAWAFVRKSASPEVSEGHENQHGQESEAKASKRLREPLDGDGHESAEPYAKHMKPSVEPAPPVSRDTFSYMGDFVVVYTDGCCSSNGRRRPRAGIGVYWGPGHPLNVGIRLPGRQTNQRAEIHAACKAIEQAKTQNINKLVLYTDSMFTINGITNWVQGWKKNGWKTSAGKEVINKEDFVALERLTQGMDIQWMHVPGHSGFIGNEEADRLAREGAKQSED
inactive: alvocidib 0.024 | [1] -0.014 | gandotinib -0.174 | [2] 0.274

RUFY2 isoform 1 (UniProt Q8WXA3)
inactive: alvocidib 0.01 | Tubastatin A 0.074 | defactinib 0.066 | encorafenib 0.13 | [3] -0.031 | alisertib 0.003 | gefitinib 0.053 | crizotinib -0.015 | [1] 0.116 | gandotinib 0.072 | tozasertib 0.131 | doramapimod -0.136 | bafetinib 0.177 | [2] -0.099
active: pictilisib -0.533

RNPC3 (UniProt Q96LT9)
Chain of UniProt Q96LT9 (Q96LT9 whole entry, looked up): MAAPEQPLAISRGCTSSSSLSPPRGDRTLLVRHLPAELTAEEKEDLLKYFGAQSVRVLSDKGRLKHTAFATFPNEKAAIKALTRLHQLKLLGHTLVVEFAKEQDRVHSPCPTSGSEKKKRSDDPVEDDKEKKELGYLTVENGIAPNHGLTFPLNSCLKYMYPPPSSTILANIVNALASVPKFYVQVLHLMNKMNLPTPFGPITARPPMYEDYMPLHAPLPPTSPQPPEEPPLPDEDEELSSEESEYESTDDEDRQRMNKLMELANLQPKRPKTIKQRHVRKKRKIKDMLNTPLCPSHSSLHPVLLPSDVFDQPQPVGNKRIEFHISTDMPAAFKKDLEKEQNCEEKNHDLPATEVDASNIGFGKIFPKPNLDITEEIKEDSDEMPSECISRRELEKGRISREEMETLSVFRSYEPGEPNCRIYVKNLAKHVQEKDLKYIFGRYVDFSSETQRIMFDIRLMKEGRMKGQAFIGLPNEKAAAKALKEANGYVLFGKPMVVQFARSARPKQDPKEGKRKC
inactive: alvocidib 0.012 | Tubastatin A -0.099 | [4] -0.047 | [5] 0.082 | alisertib 0.118 | [6] 0.056 | gefitinib -0.08 | lapatinib -0.018 | crizotinib -0.043 | [1] 0.036 | duvelisib 0.072 | gandotinib 0.016 | doramapimod -0.115 | [2] -0.115

SELENOK (UniProt Q9Y6D0)
inactive: alvocidib -0.169 | defactinib 0.123 | [5] -0.001 | alisertib -0.018 | [6] -0.025 | gefitinib 0.006 | lapatinib -0.065 | pictilisib -0.048 | duvelisib 0.082 | bafetinib -0.027
active: [1] -0.543 | gandotinib 0.52 | [2] 0.542

RBBP7 (UniProt Q16576)
inactive: Tubastatin A -0.005 | [4] 0.006 | defactinib -0.018 | [5] -0.125 | encorafenib 0.032 | [3] -0.021 | alisertib 0.014 | [6] -0.003 | gefitinib 0.006 | lapatinib 0.001 | pictilisib 0.007 | crizotinib 0.026 | duvelisib 0.02 | tozasertib 0.073 | doramapimod -0.036 | bafetinib -0.072

RXRB isoform 3 (UniProt P28702)
Chain of UniProt P28702 (P28702 whole entry, looked up): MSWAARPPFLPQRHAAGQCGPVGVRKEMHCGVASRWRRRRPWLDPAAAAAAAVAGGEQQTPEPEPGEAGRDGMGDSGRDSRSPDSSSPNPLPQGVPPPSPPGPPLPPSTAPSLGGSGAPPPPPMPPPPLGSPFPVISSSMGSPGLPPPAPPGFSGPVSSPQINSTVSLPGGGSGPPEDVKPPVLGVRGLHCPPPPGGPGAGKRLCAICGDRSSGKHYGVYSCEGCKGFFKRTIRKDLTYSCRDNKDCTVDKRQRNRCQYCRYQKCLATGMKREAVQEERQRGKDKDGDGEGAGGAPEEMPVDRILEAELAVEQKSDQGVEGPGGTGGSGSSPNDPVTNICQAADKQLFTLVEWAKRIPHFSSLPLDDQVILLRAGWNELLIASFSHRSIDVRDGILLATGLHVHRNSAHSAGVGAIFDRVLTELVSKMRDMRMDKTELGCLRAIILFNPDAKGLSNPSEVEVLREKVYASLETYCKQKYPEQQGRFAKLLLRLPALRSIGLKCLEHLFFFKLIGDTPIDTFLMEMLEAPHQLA
inactive: alvocidib 0.008 | [4] 0.126 | defactinib 0.05 | [5] -0.003 | encorafenib 0.066 | [3] -0.042 | alisertib -0.044 | [6] 0.073 | gefitinib 0.047 | lapatinib 0.085 | pictilisib -0.096 | crizotinib -0.011 | [1] 0.046 | duvelisib -0.051 | gandotinib -0.074 | tozasertib 0.006 | doramapimod -0.091 | bafetinib -0.11 | [2] 0.023

RMI2 (UniProt Q96E14)
Chain of UniProt Q96E14 (Q96E14 whole entry, looked up): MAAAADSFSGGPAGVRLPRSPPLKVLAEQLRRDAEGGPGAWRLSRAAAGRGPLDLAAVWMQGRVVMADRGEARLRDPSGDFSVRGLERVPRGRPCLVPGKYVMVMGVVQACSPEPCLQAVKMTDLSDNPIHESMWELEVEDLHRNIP
inactive: Tubastatin A -0.146 | [4] -0.074 | defactinib 0.265 | [5] 0.007 | encorafenib -0.054 | [3] -0.021 | crizotinib 0.005 | duvelisib 0.013 | tozasertib -0.068 | doramapimod -0.012

RYR1 (UniProt P21817)
inactive: alvocidib 0.015 | Tubastatin A 0.097 | [4] 0.064 | [5] 0.16 | encorafenib -0.024 | [3] -0.087 | [6] 0.02 | lapatinib 0.028 | pictilisib -0.048 | crizotinib -0.229 | [1] -0.017 | duvelisib -0.032 | gandotinib -0.027 | tozasertib 0.04 | doramapimod 0.112 | bafetinib -0.13 | [2] 0.016

RAD54L (UniProt Q92698)
Chain of UniProt Q92698 (Q92698 whole entry, looked up): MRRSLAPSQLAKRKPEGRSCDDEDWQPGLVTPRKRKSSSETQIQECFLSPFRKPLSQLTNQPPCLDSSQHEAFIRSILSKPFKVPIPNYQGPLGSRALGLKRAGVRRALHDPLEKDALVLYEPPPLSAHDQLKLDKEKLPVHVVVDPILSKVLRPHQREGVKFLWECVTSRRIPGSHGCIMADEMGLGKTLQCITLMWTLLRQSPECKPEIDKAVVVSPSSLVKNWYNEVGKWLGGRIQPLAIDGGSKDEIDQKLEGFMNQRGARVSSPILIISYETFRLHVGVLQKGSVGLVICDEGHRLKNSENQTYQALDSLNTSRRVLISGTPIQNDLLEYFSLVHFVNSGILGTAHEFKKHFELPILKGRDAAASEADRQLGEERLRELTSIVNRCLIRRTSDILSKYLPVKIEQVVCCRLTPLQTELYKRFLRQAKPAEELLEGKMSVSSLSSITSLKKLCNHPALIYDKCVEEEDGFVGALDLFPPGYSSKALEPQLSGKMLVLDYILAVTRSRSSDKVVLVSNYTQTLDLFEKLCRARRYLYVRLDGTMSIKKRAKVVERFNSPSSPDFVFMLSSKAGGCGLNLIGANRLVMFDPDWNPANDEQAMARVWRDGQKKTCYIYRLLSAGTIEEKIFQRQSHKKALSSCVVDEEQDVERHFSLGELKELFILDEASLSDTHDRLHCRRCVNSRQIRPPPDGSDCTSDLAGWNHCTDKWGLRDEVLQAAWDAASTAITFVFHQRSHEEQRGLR
active: [1] -1.75
inactive: alvocidib -0.673 | Tubastatin A 0 | [4] 0.013 | [5] -0.132 | alisertib -0.022 | [6] -0.041 | gefitinib 0 | lapatinib -0.029 | pictilisib 0.029 | duvelisib 0.109 | gandotinib 0.454 | bafetinib -0.185 | [2] 0.617

SCNM1 (UniProt Q9BWG6)
inactive: alvocidib -0.005 | Tubastatin A 0.035 | [4] 0.117 | [5] 0.127 | encorafenib 0.115 | [3] -0.311 | alisertib 0.035 | [6] 0.15 | gefitinib 0.114 | lapatinib 0.006 | crizotinib 0.057 | [1] 0.022 | duvelisib 0.057 | gandotinib 0.015 | tozasertib -0.039 | doramapimod -0.017 | [2] -0.157

SAP30 (UniProt O75446)
inactive: alvocidib -0.022 | defactinib -0.028 | [5] 0.089 | encorafenib -0.007 | [3] 0.053 | alisertib 0.044 | [6] 0.087 | gefitinib -0.285 | lapatinib -0.064 | pictilisib -0.036 | crizotinib 0.044 | [1] 0.042 | duvelisib 0.004 | gandotinib -0.036 | tozasertib -0.056 | doramapimod 0.013 | bafetinib -0.073 | [2] 0.012

RAB5IF isoform 5 (UniProt Q9BUV8)
Chain of UniProt Q9BUV8 (Q9BUV8 whole entry, looked up): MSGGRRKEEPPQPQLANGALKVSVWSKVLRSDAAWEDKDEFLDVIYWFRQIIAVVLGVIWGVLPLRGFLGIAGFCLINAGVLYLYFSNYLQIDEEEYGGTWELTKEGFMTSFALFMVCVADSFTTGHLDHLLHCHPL
inactive: alvocidib 0.249 | [4] 0 | defactinib -0.032 | [5] -0.011 | encorafenib 0.04 | [3] -0.125 | alisertib 0.15 | [6] -0.011 | gefitinib 0.131 | lapatinib -0.043 | pictilisib -0.122 | duvelisib -0.071 | gandotinib -0.234 | tozasertib 0 | bafetinib 0.221 | [2] -0.357
active: [1] 0.753

RAD54L2 (UniProt Q9Y4B4)
inactive: alvocidib 0.007 | [4] -0.065 | defactinib -0.013 | [5] 0.093 | encorafenib 0.102 | [3] 0.153 | alisertib 0.141 | [6] -0.088 | gefitinib 0.045 | lapatinib -0.209 | pictilisib -0.018 | crizotinib -0.037 | [1] -0.174 | duvelisib 0.026 | gandotinib -0.163 | tozasertib -0.166 | doramapimod -0.02 | bafetinib -0.095 | [2] 0.067

RALGAPB isoform 3 (UniProt Q86X10)
inactive: alvocidib 0.161 | [5] 0.064 | encorafenib 0.073 | [3] 0.107 | pictilisib -0.018 | [1] -0.04 | duvelisib -0.396 | gandotinib -0.33 | tozasertib 0.027 | bafetinib -0.255 | [2] -0.026

QSER1, A0A3B3IRW6
inactive: Tubastatin A -0.122 | [4] 0.014 | defactinib 0.019 | [5] -0.035 | encorafenib 0.059 | [3] 0.183 | alisertib 0.025 | [6] -0.004 | gefitinib -0.021 | lapatinib -0.04 | crizotinib -0.072 | duvelisib 0.005 | tozasertib -0.033 | doramapimod 0

SEC16A isoform 2 (UniProt O15027)
Chain of UniProt O15027 (O15027 whole entry, looked up): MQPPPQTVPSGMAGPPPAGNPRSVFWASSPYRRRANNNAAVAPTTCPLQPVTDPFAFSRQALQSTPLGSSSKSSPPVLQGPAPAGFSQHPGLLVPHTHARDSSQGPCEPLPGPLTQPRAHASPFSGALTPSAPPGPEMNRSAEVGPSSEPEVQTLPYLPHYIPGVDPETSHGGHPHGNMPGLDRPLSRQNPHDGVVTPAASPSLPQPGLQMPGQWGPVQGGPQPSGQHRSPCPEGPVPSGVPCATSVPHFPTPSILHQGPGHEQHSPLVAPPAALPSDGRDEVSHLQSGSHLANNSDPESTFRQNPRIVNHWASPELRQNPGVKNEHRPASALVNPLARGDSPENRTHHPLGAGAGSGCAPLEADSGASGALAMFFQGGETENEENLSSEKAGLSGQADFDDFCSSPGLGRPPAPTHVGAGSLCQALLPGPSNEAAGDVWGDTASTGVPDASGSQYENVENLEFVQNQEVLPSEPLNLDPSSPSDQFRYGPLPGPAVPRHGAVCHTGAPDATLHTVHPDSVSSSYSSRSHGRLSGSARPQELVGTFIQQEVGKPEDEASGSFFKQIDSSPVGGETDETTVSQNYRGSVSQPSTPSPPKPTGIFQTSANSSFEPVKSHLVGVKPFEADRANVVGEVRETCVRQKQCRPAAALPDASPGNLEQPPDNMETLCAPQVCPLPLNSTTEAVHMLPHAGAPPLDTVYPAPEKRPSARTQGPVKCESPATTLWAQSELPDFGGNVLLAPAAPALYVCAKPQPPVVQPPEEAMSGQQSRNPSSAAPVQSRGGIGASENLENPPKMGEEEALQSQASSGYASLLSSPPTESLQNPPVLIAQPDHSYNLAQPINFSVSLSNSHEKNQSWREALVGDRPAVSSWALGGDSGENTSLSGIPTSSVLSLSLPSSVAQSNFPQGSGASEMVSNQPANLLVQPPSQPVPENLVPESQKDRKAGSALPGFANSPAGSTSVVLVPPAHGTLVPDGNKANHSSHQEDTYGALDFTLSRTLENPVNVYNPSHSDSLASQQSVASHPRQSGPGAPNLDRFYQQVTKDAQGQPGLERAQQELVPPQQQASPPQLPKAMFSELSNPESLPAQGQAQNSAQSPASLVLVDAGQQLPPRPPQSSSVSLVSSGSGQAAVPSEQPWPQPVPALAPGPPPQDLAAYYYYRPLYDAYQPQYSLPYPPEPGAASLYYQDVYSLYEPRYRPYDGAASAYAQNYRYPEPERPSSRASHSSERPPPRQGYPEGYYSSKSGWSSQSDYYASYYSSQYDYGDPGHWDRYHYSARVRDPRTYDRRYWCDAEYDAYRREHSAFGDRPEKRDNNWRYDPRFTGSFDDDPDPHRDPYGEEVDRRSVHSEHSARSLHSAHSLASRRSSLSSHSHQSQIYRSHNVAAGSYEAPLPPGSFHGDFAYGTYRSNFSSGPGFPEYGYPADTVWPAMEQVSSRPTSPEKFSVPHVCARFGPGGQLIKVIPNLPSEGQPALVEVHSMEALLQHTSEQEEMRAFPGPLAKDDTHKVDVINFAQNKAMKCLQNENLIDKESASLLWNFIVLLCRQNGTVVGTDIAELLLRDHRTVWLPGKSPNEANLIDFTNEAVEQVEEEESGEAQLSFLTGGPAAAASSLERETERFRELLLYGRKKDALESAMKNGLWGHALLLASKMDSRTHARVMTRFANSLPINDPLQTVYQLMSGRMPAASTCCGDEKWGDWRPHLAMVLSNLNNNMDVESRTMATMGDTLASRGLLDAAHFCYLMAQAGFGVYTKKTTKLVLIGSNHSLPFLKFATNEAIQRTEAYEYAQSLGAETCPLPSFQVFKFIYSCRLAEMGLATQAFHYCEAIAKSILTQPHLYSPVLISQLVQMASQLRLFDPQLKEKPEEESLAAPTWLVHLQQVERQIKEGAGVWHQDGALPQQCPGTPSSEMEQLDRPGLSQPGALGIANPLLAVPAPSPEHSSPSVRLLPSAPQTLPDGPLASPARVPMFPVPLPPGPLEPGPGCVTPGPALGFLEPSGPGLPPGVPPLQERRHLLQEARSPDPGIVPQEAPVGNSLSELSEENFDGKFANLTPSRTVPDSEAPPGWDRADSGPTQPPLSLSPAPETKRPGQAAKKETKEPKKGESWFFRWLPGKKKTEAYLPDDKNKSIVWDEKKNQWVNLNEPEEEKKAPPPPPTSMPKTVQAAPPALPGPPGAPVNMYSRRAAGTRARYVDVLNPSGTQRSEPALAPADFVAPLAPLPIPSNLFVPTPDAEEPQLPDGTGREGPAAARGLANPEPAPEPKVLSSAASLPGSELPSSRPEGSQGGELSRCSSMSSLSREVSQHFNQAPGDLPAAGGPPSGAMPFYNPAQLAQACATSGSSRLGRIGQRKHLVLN
inactive: Tubastatin A 0.023

RPS6KA3 (UniProt P51812)
active: defactinib 0.433
inactive: alvocidib 0.306 | Tubastatin A -0.151 | [5] -0.017 | encorafenib -0.107 | [3] 0.056 | [6] 0.049 | gefitinib -0.025 | lapatinib -0.089 | pictilisib 0.223 | crizotinib -0.012 | [1] -0.037 | duvelisib -0.016 | gandotinib 0.156 | tozasertib 0.363 | doramapimod -0.057 | bafetinib -0.077 | [2] -0.083

RAP1B (UniProt F5GZG1)
inactive: alvocidib -0.118 | [4] 0.01 | defactinib -0.05 | [5] -0.104 | encorafenib 0.056 | [3] 0.124 | alisertib 0.059 | [6] 0.002 | gefitinib 0.071 | lapatinib 0.003 | pictilisib 0.02 | crizotinib -0.022 | [1] -0.313 | duvelisib 0.016 | gandotinib 0.127 | tozasertib 0.103 | doramapimod -0.115 | bafetinib -0.098 | [2] 0.201

RNF170 (UniProt Q96K19)
Chain of UniProt Q96K19 (Q96K19 whole entry, looked up): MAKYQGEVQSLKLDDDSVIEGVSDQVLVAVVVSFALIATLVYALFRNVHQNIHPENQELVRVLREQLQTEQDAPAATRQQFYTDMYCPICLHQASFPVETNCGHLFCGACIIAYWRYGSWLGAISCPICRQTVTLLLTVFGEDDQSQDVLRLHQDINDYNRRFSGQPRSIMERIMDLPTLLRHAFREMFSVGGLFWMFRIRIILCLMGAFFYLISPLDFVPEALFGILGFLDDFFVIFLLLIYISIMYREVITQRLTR
active: [2] 1.2
inactive: alvocidib 0.371 | [4] -0.137 | defactinib 0.027 | [5] -0.067 | alisertib 0.055 | [6] 0.07 | gefitinib 0.037 | lapatinib -0.011 | pictilisib -0.332 | [1] -0.042 | duvelisib -0.229 | gandotinib -0.198 | bafetinib 0.024

RAD17 (UniProt O75943)
inactive: alvocidib -0.24 | Tubastatin A -0.041 | defactinib 0.111 | [5] 0.154 | encorafenib 0.094 | [3] 0.026 | alisertib 0.029 | gefitinib 0.022 | pictilisib -0.019 | crizotinib -0.01 | [1] 0.021 | duvelisib -0.027 | gandotinib -0.194 | tozasertib 0.005 | doramapimod -0.015 | bafetinib 0 | [2] -0.055

RFNG (UniProt Q9Y644)
inactive: alisertib -0.003 | gefitinib 0.424

SEC16A isoform 3 (UniProt O15027)
inactive: Tubastatin A -0.008 | [5] 0.023 | duvelisib 0.024

RXRA (UniProt P19793)
inactive: alvocidib -0.019 | Tubastatin A 0.138 | [4] -0.06 | [5] 0.072 | alisertib -0.117 | [6] 0.018 | gefitinib 0.043 | lapatinib -0.045 | crizotinib -0.062 | [1] -0.041 | duvelisib 0 | gandotinib -0.047 | doramapimod 0.019 | [2] 0.126
